TEAD-YAP block: TEAD-YAP interaction inhibition, primary screen, TEAD-YAP interaction inhibitor project, luminescence, HEK-TIYL cells. TEAD-Gal4/YAP UAS-luciferase luminescence. inhibition, % at 9.12 µM. 1.4% of 640,000 active; in the data active means inhibition above about 32%;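 further: 0% = median of test compound wells and 100% = reference inhibitor wells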
FBW7 act: FBW7 E3 ligase activators, primary screen, biochemical, AlphaScreen, human; F-box/WD repeat-containing protein 7 (Homo sapiens), Q969H0; AlphaScreen FBW7–phospho-cyclin E peptide binding, activator screen; normalized activity (activation), % at 26.1 µM; 0.13% of 650,000 active; AID 1259310, 2017; in the data active means normalized activity above about 1.9%;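 further: purified mutant Fbw7 with reduced substrate affinity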
MITF primary: MITF inhibitors, primary screen, biochemical, AlphaScreen, human. Microphthalmia-associated transcription factor (Homo sapiens), O75030. AlphaScreen MITF homodimerization, bead proximity signal. inhibition, % at 2.6 µM. 0.91% of 650,000 active. AID 1259374, 2018; in the data active means inhibition above about 50%;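 further: 0% = vehicle wells with protein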
Target sequence (O75030 whole entry, looked up): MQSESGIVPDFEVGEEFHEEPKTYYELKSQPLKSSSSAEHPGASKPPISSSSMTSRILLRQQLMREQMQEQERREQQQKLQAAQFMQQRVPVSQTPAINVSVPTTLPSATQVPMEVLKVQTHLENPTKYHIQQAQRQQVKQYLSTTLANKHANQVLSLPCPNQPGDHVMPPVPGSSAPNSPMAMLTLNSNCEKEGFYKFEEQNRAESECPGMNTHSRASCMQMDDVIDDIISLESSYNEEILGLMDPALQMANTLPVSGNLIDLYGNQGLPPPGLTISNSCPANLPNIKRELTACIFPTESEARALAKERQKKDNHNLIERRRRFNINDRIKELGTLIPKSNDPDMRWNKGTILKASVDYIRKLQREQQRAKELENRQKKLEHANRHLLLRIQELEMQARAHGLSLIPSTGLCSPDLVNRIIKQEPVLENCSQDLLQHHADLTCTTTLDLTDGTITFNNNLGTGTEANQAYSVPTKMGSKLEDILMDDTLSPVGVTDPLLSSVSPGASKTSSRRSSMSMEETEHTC
GPR151 activ: activators of human GPR151, primary screen, cell-based, PathHunter beta-arrestin, luminescence. G-protein coupled receptor 151 (Homo sapiens), Q8TDV0. PathHunter beta-arrestin GPR151 cells. activation, % at 11.2 µM. 1% of 650,000 active. AID 1508602, 2020; in the data active means activation above about 4.9%;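 further: 0% = median of compound wells and 100% = cells with positive control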
Starred values were filed as active, the others as inactive; / = no result given; ! = not active in a repeat. This is a sample that favours compounds with a hit; in the whole collection about 3.5% have one here.

SMILES | TEAD-YAP block | FBW7 act | MITF primary | GPR151 activ
CN1/C(=C\C=NC2CCS(=O)(=O)C2)C(C)(C)c2ccccc21 (stereo not given) | 2 | 1 | 5 | -1
COc1ccc(-c2nc(N)c3ncn(-c4ccsc4)c3n2)cn1 | 62* | 0 | -8 | 0
CC1SC2=NCN(c3cccc4ccccc34)CN2C1=O (stereo not given) | -2 | 0 | 13 | 0
CC(C)C(=O)N1CCCC(c2nnc(-c3ccccc3F)s2)C1 (stereo not given) | 93* | 0 | 8 | -6
Cc1cc2nc(-c3cccnc3SCC(=O)NCc3ccco3)[nH]c2cc1C | 37* | 0 | -6 | -11
CC(=O)Nc1ccc(Nc2nc(-c3cccc(N)c3)nc3c2ncn3-c2ccsc2)cc1 | 43* | 0 | -2 | 3
O=C1NC(=O)N(c2ccccc2)C(=O)/C1=C\c1ccc(I)o1 | -3 | 0 | 74* | 1
CCCCOC(=O)C1=C(N)N2C(=O)C(C)SC2=C(C(=O)OCC)C1c1ccccc1 (stereo not given) | 7 | 0 | 3 | 0
CCc1cccc(NC(=O)Nc2ccccc2)c1 | -83 | 1 | -9 | 0
O=C(Nc1cccc([N+](=O)[O-])c1)c1cccc(S(=O)(=O)Nc2cccc(F)c2)c1 | 16 | 0 | -16 | 0
Cc1cccc(C)c1NC(=O)C(=O)NCCc1ccccc1 | -1 | 0 | -7 | 0
Cc1ccc(S(=O)(=O)N(C)CC(=O)NCc2nc(-c3cccc(C)c3)no2)cc1 | -4 | 0 | 9 | 0
CCOC(=O)c1cnc(Nc2nc3ccccc3o2)nc1C | 44* | 0 | -1 | -2
CC(=O)CSc1nnc(C)n1-c1ccc(N(C)C)cc1 | -5 | 0 | 8 | -1
c1cc(-c2ccc3cnc(Nc4ccc(-n5cnc(N6CCOCC6)n5)cc4)nc3c2)cs1 | -6 | 0 | 22 | 0
CCCCC(=O)NC(c1ccccc1)c1ccc2cccnc2c1O (stereo not given) | 9 | -1 | 41 | -2
C#CCN1C(=O)C2C(C(=O)NC)C3(C)C=CC2(O3)C1C(=O)NCc1ccc(OC)cc1 (stereo not given) | -7 | 0 | 1 | -1
CCOC(=O)c1c(C)[nH]c(NC(=O)Nc2ccc(F)cc2)c1C | 2 | 0 | -4 | 0
O=C(Nc1ccc2oc(-c3ccc4ccccc4c3)nc2c1)c1cccc(Cl)c1Cl | -11 | 1.9* | 18 | -1
O=C(Cc1ccc([N+](=O)[O-])cc1)Nc1ccc2c(c1)oc1ccccc12 | 0 | 0 | 14 | 0
O=C(Nc1ccc(Oc2ccccc2)cc1)c1ccc(F)c(S(=O)(=O)N2CCN(c3cccc(Cl)c3)CC2)c1 | 41* | 0 | 3 | 2
O=C(CSc1nnc(-c2ccncc2)o1)c1cccc([N+](=O)[O-])c1 | -12 | 0 | -2 | 0
Cc1c(Cl)cccc1NC(=O)CC(NCCCN(C)C)C(=O)O (stereo not given) | -2 | 0 | -10 | -2
O=C(N/N=C\c1ccccc1[N+](=O)[O-])c1n[nH]c2c1CCCC2 | 54* | 0 | 23 | -8
OCCC1CCCCN1c1ccnc2c(-c3ccccc3F)cnn12 (stereo not given) | 63* | 0 | -8 | 0
SMILES | TEAD-YAP block | FBW7 act | MITF primary | GPR151 activ
COc1ccc(/C=N\NC(=O)C2=NNC(=O)C2C)cc1 (stereo not given) | 36* | 0 | 7 | -1
O=C(O)c1ccc2c(c1)C1C=CCC1C(c1ccccc1)N2 (stereo not given) | 4 | -1 | 59* | 1
O=c1[nH]c(/C=C\c2ccc(O)c(O)c2)nc(O)c1[N+](=O)[O-] | 2 | 1 | 85* | -1
COc1ccc(CCNc2cc(C)nc(Nc3ccc(N4CCOCC4)cc3)n2)cc1 | 60* | 0 | 22 | 4
COC(=O)Cc1nc(NCc2ccccc2)c2c(C)c(C)sc2n1 | 67* | 1 | 8 | 1
COc1ccc(NC(=O)c2cc(C(C)C)n(-c3nc4ccccc4s3)n2)c(OC)c1 | 64* | 0 | -5 | -2
CC(=O)c1ccc2c(c1)C1C=CCC1C(c1ccc(Br)cc1)N2 (stereo not given) | 8 | 1 | 13 | 0
CN(C)c1ccc(C2N3CC4(C)CN2CC(C)(C3)C4=O)cc1 (stereo not given) | 9 | 0 | 12 | 0
CNC(=O)c1ccccc1Nc1cc(NC(=O)Cc2ccc(OC)cc2)ncc1C#N | 40* | 0 | -10 | 0
COc1cccc(CN2CCN(C(=O)c3ccc(F)cc3)CC2)c1OC | 4 | 0 | 32 | 3
O=C(NC(N1CCCCC1c1cccnc1)(C(F)(F)F)C(F)(F)F)c1ccc(F)cc1 (stereo not given) | -9 | 0 | -8 | 0
COc1ccc(OC)c(C(c2c(C)[nH]c3ccccc23)c2c(C)[nH]c3ccccc23)c1 | -6 | 0 | 9 | 1
CCC(C)(C)NC(=O)CN(C(=O)C(=O)Nc1ccc2c(c1)OCCO2)C(C)C | -9 | 0 | -4 | 0
Fc1ccc(-c2cn3cc(Cl)ccc3n2)cc1 | 37* | 0 | 14 | -8
Cc1cccc2cc(-c3nc4ccccc4[nH]3)c(=O)oc12 | -43 | 0 | 12 | 0
Cc1ccc(N2CCN(C(=O)Cc3nn(C)c(=O)c4ccccc34)CC2C)cc1 (stereo not given) | 38* | 0 | 5 | 0
Cc1ccc(C(=O)c2sc3nc(C)ccc3c2N)c(C)c1 | 37* | 0 | -7 | 0
CCCOC(=O)c1[nH]c2c(c1C)C(=O)CC(c1ccco1)C2 (stereo not given) | 56* | 0 | -8 | 1
c1ccc(C(CCn2ccnc2)Nc2nncc(-c3ccc4c(c3)OCO4)n2)cc1 (stereo not given) | 45* | 0 | 6 | -1
COc1cc2sc(=NC(=O)c3cccs3)n(C)c2cc1OC | -78 | 1 | 1 | 1
COC(=O)c1ccc(-c2nc3cc(Cl)c(N)cc3s2)cc1 | 47* | 0 | -4 | -1
Cc1ccn(S(=O)(=O)c2ccc(C)c(N3CCCC3=O)c2C)n1 | 8 | 2.0* | 11 | 1
COC(=O)c1ccc2c(=O)n(CC3CCCO3)c(SCC(=O)Nc3ccc(C)cc3)nc2c1 (stereo not given) | 4 | 0 | 0 | 2
COc1cc2c(cc1OC)C(COc1cc(C)cc(C)c1)N(C(=O)/C=C/c1cc(OC)c(OC)c(OC)c1)CC2 (stereo not given) | -6 | 0 | 15 | 1
Cc1ccc(N=c2scc(C)n2CCCO)c(C)c1 | -20 | 0 | 18 | 1
SMILES | TEAD-YAP block | FBW7 act | MITF primary | GPR151 activ
COC(=O)CSC1=C(C#N)C(c2ccc(C)o2)CC(=O)N1 (stereo not given) | 56* | 0 | 7 | 1
Cn1c(N2CCC(C(=O)NCC(N)=O)CC2)nc2ccccc21 | 4 | 0 | 2 | 0
O=C(/C=C/c1ccc(-c2ccc(Cl)c(Cl)c2)o1)c1ccc(F)cc1 | 8 | 0 | 0 | 1
CCCNc1nc(-c2ccc(OC)nc2)nc2c1ncn2-c1ccccc1 | 33* | 0 | 7 | 0
COC(=O)c1cn(NC(=O)c2ccccn2)c(=O)c2ccccc12 | 62* | 0 | 100* | -1
CC(=O)c1c(C)[nH]c(C(=O)N2CCN(c3cc(Cl)ccc3C)CC2)c1C | -2 | 0 | 8 | -1

Screening results: PubChem, The Scripps Research Institute Molecular Screening Center
